Sampled rows, rich in hits. Any-hit rate of the full collection: about 3.4%.
ANO1 activ: TMEM16A chloride channel activators or potentiators, primary screen, cell-based, HTS. HEK293 TMEM16A/YFP-H148Q/I152L, iodide quench fluorescence; hits give low values. 340,000 compounds, 0.3% hits. Anoctamin-1 (Mus musculus), Q8BHY3. B-score at 10 µM. AID 623877, 2012;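 active means fluorescence-ratio B-score plate-corrected deviation score at least 3 library SD below zero, with starting fluorescence score within 5 deviations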;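 further: channel opened by trigger with iodide after compound preincubation; score built on the fluorescence ratio of max minus min over baseline; more negative score means more quench and so TMEM16A activation or potentiation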
MEKK2 WT-MEK5: modulators of MEK5 binding to wildtype MEKK2, primary screen, biochemical, multiplex bead flow cytometry, Alexa488-MEK5; binding response (% of control), % at 10 µM; 290,000 compounds, 1.1% hits; Alexa488-MEK5 binding to MEKK2 WT; actives lie on both sides; in the data active means binding response below about 67% or above about 130%
ANO1 block: TMEM16A chloride channel inhibitors, primary screen, cell-based, HTS. Anoctamin-1 (Mus musculus), Q8BHY3. HEK293 TMEM16A/YFP iodide influx fluorescence, ionomycin. normalized B-score (activity score, 25-100; higher = stronger inhibition) at 10 µM. 310,000 compounds, 1.2% hits. AID 588511, 2011;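 active means ratio plate-corrected score three or more library SD toward inhibition, starting fluorescence score within five deviations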;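 further: score derived from kinetic fluorescence span divided by baseline fluorescence per well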
NTR1 ag: agonists of human NTR1, primary screen, imaging, U2OS cells, beta-arrestin-GFP, high content; 330,000 compounds, 0.17% hits; NTR1-U2OS beta-arrestin-GFP spot imaging, agonist mode; activation, % at 20 µM;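 active means activation at or above 40% of the spot to cytoplasm intensity ratio, with at least 20 cells analyzed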;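 further: 0% = DMSO without peptide and 100% = 100 nM NTR1 peptide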
Target sequence (P30989 whole entry, looked up): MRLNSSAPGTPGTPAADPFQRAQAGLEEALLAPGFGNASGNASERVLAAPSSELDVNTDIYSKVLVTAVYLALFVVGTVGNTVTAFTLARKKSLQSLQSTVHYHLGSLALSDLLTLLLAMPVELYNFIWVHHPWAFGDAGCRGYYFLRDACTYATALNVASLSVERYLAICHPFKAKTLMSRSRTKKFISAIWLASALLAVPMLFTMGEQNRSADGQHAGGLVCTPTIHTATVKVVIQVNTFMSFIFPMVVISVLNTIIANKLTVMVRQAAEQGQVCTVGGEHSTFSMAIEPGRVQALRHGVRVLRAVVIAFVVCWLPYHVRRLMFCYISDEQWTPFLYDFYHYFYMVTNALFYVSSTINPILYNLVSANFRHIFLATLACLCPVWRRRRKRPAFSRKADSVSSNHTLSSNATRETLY
MEKK2mut PB1 HTS: MEK5 binding signal on mutant MEKK2 PB1, primary screen, biochemical, multiplex bead flow cytometry, Alexa488-MEK5; AID 1530, 2009; Alexa488-MEK5 binding to MEKK2 mutant; 290,000 compounds, 0.35% hits; percent response, % at 10 µM; in the data active means percent response above about 24%, passing the limit was not always enough
MEKK3 PB1 HTS: modulators of MEKK3-MEK5 PB1 binding, primary screen, biochemical, wildtype MEKK3, multiplex bead flow cytometry, Alexa488-MEK5. Mitogen-activated protein kinase kinase kinase 3 (Homo sapiens), Q99759. bead-based flow cytometry, Alexa488-MEK5 binding to MEKK3; actives lie on both sides; 0 = blocked by unlabeled MEK5, 100 = vehicle. binding response (% of control), % at 10 µM. 290,000 compounds, 1.4% hits. AID 1529, 2009;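 active means binding response more than 3 SD above or below the average of its plate-row segment, actives on both sides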;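 further: Alexa488 bead fluorescence after subtracting the streptavidin-only scavenger bead signal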
MEKK2wt confirm: modulators of MEK5 binding to wildtype MEKK2, confirmation, biochemical, single concentration, multiplex bead flow cytometry. shares compounds with MEKK3 PB1 HTS. Alexa488-MEK5 binding to MEKK2 WT; actives lie on both sides. binding response (% of control), % at 10 µM. 5,900 compounds, 2.4% hits. AID 1892, 2009; in the data active means binding response below about 16% or above about 210%; inactive means in between
MEKK2mut confirm: mutant MEKK2 PB1-MEK5 binding signal retest – biochemical, single concentration, multiplex bead flow cytometry, confirmation; Alexa488-MEK5 binding to MEKK2 mutant; percent response, % at 10 µM; shares compounds with MEKK3 PB1 HTS; AID 1893, 2009; 5,900 compounds, 2% hits; in the data active means percent response mostly above about 71%, no sharp cut-off; inactive means mostly below about 38%;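 further: higher means compound restores mutant binding toward wildtype level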
MEKK3 confirm: MEKK3 wild-type PB1 binding to MEK5, inhibitors, confirmation, biochemical, bead multiplex flow cytometry, single concentration, wildtype; shares compounds with MEKK3 PB1 HTS; Alexa488-MEK5 binding to MEKK3; hits give low values; binding response (% of control), % at 10 µM; 5,900 compounds, 1.8% hits; AID 1894, 2009;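 active means binding response below 72% of control, or above a set upper limit, though filed actives all read lower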;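 further: 100% = DMSO only wells and 0% = binding blocked by excess unlabeled MEK5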
Numbers without * were called inactive; i = inactive; x = no result given; [ ] = remark or other dose.

SMILES	ANO1 activ	MEKK2 WT-MEK5	ANO1 block	NTR1 ag	MEKK2mut PB1 HTS	MEKK3 PB1 HTS	MEKK2wt confirm	MEKK2mut confirm	MEKK3 confirm
COc1cc2nc(Nc3ccc(C)c(C)c3)nc(N)c2cc1OC	i	159.0*	i	24.7	28.0*	112.0	159.0	39.0	104.0
O=C(O)c1ccc(/C=N/NC(=O)C2CC2(c2ccccc2)c2ccccc2)cc1 (stereo unspecified)	x	117.0	i	-0.3	5.0	153.0*	95.0	-7.0	98.0
Cc1ccc(Cc2nnc3n(-c4ccccc4)nc(C(=O)c4ccccc4)n3c2=O)cc1	i	86.0	i	12.1	-2.0	65.0*[inhibitor]	96.0	1.0	98.0
O=C(c1ccccc1)N1CCN(c2n[nH]c(=O)[nH]c2=O)CC1	i	96.0	i	-1.5	-4.0	98.0	x	x	x
O=C(O)c1c[nH]c2ccc([N+](=O)[O-])cc2c1=O	i	x	x	x	x	x	x	x	x
CN1CCN(CCC2Oc3cc([N+](=O)[O-])ccc3NC2=O)CC1 (stereo unspecified)	i	84.0	i	0.9	-6.0	98.0	x	x	x
COc1ccc(C2CC(c3cccs3)=NN2c2ccc(C=O)cc2)cc1 (stereo unspecified)	x	63.0*[inhibitor]	i	x	-4.0	88.0	82.0	-16.0	99.0
CC(C)Cn1c(CN2CCN(C(=O)c3ccco3)CC2)nc2c1c(=O)n(C)c(=O)n2C	i	125.0	i	-1.4	3.0	141.0*	101.0	1.0	103.0
CCCCNC(=O)CCn1nc(-c2ccc(C)cc2)c2ccccc2c1=O	i	102.0	i	3.2	5.0	99.0	x	x	x
CC(C)NC(=O)C(=O)NNC(=O)C12CC3CC(CC(C3)C1)C2	i	103.0	i	-0.4	24.0*	110.0	107.0	0.0	102.0
CCN(CC)c1ccc(/C=N/Nc2ccccc2)c(O)c1	i	136.0*	i	-0.7	13.0	106.0	102.0	0.0	105.0
COc1cccc(C(=O)NCc2ccc3[nH]c(C)cc3c2)c1	i	-6.0*	i	-0.1	-6.0	61.0*[inhibitor]	77.0	-7.0	77.0
COC(=O)C/C=C/[C@@H](C)[C@@H](/C=N/OCC[C@@H]1C=C[C@H](OC(C)=O)[C@@H](COC(C)=O)O1)NS(=O)(=O)c1ccc(C)cc1	x	86.0	i	-0.2	-7.0	89.0	x	x	x
COC(=O)C1=NNC(C(=O)c2ccco2)C1c1ccc(OC)cc1 (stereo unspecified)	i	88.0	i	2.0	-6.0	96.0	x	x	x
Cn1cc(CNCc2cn(C)nc2-c2ccc(C3CCCCC3)cc2)cn1	i	205.0*	i	0.5	74.0*	117.0	104.0	-5.0	99.0
CCCCN(CC)CCNC(=O)c1nn(-c2ccc(OC)cc2)c(=O)c2c1c1ccccc1n2C	i	144.0*	i	3.2	16.0	107.0	134.0	25.0	111.0
COc1ccc(Cn2c(-c3ccc(Br)cc3)c[n+]3ccccc23)cc1	i	140.0*	i	-0.1	36.0	110.0	118.0	11.0	106.0
NC(=O)c1ccc(SCC(=O)OCC(=O)NCC2CCCCC2)c([N+](=O)[O-])c1	i	x	i	1.6	x	x	x	x	x
CCc1cc(C(=O)N2CCCC(CCC(=O)N3CCN(c4ccccn4)CC3)C2)no1 (stereo unspecified)	i	98.0	i	0.3	-5.0	103.0	x	x	x
CNC(=O)C(=O)Nc1c(C)cc(C)cc1C	i	111.0	i	1.9	1.0	134.0*	-1.0*[inhibitor]	-29.0	0.0*
Cn1nc(-c2ccc(Cl)cc2)cc1NC(=O)CC(C)(C)CC(=O)O	i	124.0	i	-1.1	26.0	129.0*	96.0	-3.0	93.0
COc1cccc(NC(=O)c2ccccc2Oc2ccccc2)c1	i	104.0	i	0.3	3.0	102.0	x	x	x
Cn1c(SCC(=O)Nc2nc(C(C)(C)C)cs2)nnc1C1CC1	i	108.0	i	-0.9	0.0	121.0	x	x	x
O=C1NC(c2ccccc2)=N/C1=C/c1ccco1	i	111.0	i	0.4	2.0	138.0*	104.0	0.0	101.0
C/C(=N/NC(=O)Cc1c(C)[nH][nH]c1=O)c1ccc(O)cc1	i	113.0	i	1.1	2.0	145.0*	97.0	-5.0	100.0
SMILES	ANO1 activ	MEKK2 WT-MEK5	ANO1 block	NTR1 ag	MEKK2mut PB1 HTS	MEKK3 PB1 HTS	MEKK2wt confirm	MEKK2mut confirm	MEKK3 confirm
CC(C)(C)NC(=O)COc1ccc(CNCc2cccnc2)cc1	i	71.0	i	1.2	-10.0	56.0*[inhibitor]	98.0	-2.0	101.0
CCOC(=O)N/N=C/c1c(C)c(C(=O)c2ccc(F)cc2)n2ccccc12	i	67.0	i	3.1	-12.0	74.0*[inhibitor]	105.0	-6.0	100.0
COc1ccccc1C(=O)NNC(=S)NC(=O)c1cccs1	i	105.0	i	1.4	5.0	102.0	x	x	x
Cc1nc(-c2ccc(Cl)cc2)sc1C1(C)CC(c2ccccc2)=NO1 (stereo unspecified)	i	100.0	i	2.0	3.0	109.0	x	x	x
O=C(O)c1ccccc1S(=O)(=O)NCC(O)COC1CCCCC1 (stereo unspecified)	i	96.0	i	-4.5	0.0	102.0	x	x	x
CCN1CCc2c(C#N)c(N3CCCCC3)nc(NCc3ccccc3)c2C1	i	158.0*	i	13.2	27.0	105.0	141.0	13.0	106.0
Cc1ccc(S(=O)(=O)N2CCN(CC(=O)N/N=C/C=C/c3ccccc3)CC2)cc1	i	106.0	i	0.2	0.0	138.0*	97.0	1.0	103.0
Cc1ccc(C(C(=O)NC2CCCCC2)N2CCC3(CC2)OCCO3)cc1 (stereo unspecified)	i	109.0	i	-0.2	3.0	110.0	x	x	x
